Data as given in paper PMC7862700, “An all-to-all approach to the identification of sequence-specific readers for epigenetic DNA modifications on cytosine”.

Assays:
Experiment in all cases: DAPPL (digital affinity profiling via proximity ligation, sequencing); 10 mM Tris-HCl pH 7.5, 50 mM NaCl, 1 mM DTT, 4% glycerol, room temperature, 30 min; GST-TFs on glutathione beads, 16-mer random dsDNA library, 0.1% formaldehyde crosslink after washing; high values mean tight binding
FEV = molecular target: T1, FEV (Homo sapiens, UniProt Q99581 1-238); details: protein: recombinant; tags: N-terminal GST; dsDNA, one strand shown
T1 sequence: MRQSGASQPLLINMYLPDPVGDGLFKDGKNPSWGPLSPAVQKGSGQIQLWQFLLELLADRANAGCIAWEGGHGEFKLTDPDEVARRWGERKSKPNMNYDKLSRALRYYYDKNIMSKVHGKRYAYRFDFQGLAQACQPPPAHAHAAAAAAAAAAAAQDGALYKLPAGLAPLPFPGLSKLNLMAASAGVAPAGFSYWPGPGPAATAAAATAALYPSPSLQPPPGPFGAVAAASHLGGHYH
Method in brief: (§1)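 Binding signal is each hexamer's read frequency for a factor divided by its frequency in the tag-only sample. The factors were GST-fused human transcription factors from yeast, captured on glutathione beads, DNA-barcoded and pooled with that sample. Pools were incubated with 200 nmole of a random double-stranded 16-mer DNA library in Tris/NaCl/DTT/glycerol buffer at room temperature for 30 min, then washed, crosslinked with 0.1% formaldehyde, proximity-ligated with BsaI/T4 ligase (1 h, 37 °C), PCR-amplified and sequenced on an Illumina NextSeq500.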

ETV5 = ETV5 (Homo sapiens, UniProt P41161 1-510); details: protein: recombinant; tags: N-terminal GST; dsDNA, one strand shown
Sequence of ETV5 (P41161 whole entry): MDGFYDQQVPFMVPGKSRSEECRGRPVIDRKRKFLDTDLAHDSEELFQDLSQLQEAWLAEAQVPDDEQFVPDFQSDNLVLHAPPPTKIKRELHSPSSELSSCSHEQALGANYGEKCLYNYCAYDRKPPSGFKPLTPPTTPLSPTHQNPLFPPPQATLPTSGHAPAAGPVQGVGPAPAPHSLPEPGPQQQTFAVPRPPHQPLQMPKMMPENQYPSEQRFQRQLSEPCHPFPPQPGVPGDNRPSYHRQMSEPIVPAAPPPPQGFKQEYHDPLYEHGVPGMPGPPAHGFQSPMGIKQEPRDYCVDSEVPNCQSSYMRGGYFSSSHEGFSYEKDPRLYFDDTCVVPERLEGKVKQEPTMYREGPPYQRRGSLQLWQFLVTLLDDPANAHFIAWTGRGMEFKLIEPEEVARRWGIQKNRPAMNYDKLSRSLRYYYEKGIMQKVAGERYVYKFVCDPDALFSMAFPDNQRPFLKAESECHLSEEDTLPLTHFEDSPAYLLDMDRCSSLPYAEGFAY
Method in brief: as §1

HSF1 = HSF1 (Homo sapiens, UniProt Q00613 1-529); details: protein: recombinant; tags: N-terminal GST; chain copies: 3; dsDNA, one strand shown
Sequence of HSF1 (Q00613 whole entry): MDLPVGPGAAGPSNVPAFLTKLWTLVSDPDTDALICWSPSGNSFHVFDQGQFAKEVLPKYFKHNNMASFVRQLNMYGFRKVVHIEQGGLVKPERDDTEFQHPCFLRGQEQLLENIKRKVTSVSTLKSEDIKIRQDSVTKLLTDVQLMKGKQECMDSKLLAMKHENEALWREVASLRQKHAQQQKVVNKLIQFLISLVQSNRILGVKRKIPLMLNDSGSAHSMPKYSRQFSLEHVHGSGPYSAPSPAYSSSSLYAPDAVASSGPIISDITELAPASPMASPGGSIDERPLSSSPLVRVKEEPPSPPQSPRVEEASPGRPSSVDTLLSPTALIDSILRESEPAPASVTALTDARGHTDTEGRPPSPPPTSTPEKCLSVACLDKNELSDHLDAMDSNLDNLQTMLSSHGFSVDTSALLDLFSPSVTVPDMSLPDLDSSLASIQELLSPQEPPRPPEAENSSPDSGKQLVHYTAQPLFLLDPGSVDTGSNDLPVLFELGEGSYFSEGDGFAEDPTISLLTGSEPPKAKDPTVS
Method in brief: as §1

SPIC = molecular target: T2, SPIC (Homo sapiens, UniProt Q8N5J4 1-248); details: protein: recombinant; tags: N-terminal GST; dsDNA, one strand shown
T2 sequence: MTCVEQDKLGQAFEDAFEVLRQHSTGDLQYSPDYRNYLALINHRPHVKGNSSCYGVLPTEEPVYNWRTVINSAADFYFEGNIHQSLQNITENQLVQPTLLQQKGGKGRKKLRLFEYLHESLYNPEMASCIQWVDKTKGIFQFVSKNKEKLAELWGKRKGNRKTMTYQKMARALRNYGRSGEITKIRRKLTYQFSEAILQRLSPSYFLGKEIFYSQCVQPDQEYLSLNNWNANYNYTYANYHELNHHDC
Method in brief: as §1

ELF4 = ELF4 (Homo sapiens, UniProt Q99607 1-663); details: protein: recombinant; tags: N-terminal GST; dsDNA, one strand shown
Sequence of ELF4 (Q99607 whole entry): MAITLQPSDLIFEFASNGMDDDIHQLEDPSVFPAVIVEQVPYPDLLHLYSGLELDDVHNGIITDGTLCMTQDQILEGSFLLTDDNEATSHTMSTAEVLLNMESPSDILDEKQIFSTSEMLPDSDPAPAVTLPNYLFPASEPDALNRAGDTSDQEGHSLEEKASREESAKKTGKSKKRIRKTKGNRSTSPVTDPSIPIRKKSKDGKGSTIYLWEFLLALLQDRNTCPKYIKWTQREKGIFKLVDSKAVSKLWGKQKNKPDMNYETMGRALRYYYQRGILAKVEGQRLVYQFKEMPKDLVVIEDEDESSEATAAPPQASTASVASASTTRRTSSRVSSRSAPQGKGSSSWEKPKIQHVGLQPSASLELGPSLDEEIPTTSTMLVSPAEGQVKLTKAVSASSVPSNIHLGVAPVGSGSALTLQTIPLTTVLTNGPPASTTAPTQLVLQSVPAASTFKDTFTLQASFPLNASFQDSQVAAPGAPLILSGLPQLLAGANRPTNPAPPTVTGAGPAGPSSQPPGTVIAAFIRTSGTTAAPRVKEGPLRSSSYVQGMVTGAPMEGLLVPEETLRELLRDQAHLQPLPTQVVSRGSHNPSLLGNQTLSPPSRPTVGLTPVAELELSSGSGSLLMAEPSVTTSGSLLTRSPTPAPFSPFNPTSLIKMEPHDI
Method in brief: as §1

ELK4 = molecular target: T3, ELK4 (Homo sapiens, UniProt P28324-2 1-405); details: protein: recombinant; tags: N-terminal GST; dsDNA, one strand shown
T3 sequence: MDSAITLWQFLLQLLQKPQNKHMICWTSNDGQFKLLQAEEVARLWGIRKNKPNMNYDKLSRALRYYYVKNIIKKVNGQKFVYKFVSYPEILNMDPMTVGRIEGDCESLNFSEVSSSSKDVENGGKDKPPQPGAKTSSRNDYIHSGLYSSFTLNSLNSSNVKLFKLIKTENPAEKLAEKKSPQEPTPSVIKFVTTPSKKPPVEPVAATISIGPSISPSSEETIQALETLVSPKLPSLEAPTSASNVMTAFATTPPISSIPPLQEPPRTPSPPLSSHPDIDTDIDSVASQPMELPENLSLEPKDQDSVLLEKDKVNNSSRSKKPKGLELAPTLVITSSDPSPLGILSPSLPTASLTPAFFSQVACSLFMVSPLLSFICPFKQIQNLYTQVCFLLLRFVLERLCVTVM
Method in brief: as §1

ETV2 = molecular target: T4, ETV2 (Homo sapiens, UniProt O00321 1-342); details: protein: recombinant; tags: N-terminal GST; dsDNA, one strand shown
T4 sequence: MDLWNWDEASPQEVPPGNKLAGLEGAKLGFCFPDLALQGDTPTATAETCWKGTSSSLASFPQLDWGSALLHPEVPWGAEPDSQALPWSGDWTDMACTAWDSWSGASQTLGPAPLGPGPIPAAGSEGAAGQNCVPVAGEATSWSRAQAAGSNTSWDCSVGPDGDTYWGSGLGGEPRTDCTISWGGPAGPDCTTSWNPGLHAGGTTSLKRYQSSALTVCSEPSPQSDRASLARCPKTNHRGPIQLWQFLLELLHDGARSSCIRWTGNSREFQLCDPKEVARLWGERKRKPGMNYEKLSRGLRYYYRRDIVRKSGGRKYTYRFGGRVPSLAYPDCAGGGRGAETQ
Method in brief: as §1

ELF3 = molecular target: T5, ELF3 (Homo sapiens, UniProt P78545 1-371); details: protein: recombinant; tags: N-terminal GST; dsDNA, one strand shown
T5 sequence: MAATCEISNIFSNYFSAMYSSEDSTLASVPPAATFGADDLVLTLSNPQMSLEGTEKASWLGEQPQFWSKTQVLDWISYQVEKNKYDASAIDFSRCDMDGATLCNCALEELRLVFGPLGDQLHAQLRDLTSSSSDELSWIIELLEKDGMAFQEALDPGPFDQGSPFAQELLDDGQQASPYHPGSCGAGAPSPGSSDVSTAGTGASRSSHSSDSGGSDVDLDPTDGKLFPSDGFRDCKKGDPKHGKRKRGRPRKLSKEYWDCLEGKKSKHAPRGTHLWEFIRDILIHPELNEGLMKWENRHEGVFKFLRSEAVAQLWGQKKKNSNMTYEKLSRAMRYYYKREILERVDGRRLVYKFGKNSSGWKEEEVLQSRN
Method in brief: as §1

CRX = CRX (Homo sapiens, UniProt O43186 1-299); details: protein: recombinant; tags: N-terminal GST; dsDNA, one strand shown
Sequence of CRX (O43186 whole entry): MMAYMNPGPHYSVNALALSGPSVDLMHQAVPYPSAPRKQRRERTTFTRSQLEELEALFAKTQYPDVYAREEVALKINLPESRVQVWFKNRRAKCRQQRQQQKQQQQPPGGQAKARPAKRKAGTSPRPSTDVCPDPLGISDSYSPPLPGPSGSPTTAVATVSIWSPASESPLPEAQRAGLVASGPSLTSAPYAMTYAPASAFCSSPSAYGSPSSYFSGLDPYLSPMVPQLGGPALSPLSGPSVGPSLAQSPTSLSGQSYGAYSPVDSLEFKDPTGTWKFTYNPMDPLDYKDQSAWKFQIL
Method in brief: as §1

ETV1 = ETV1 (Homo sapiens, UniProt P50549 1-477); details: protein: recombinant; tags: N-terminal GST; dsDNA, one strand shown
Sequence of ETV1 (P50549 whole entry): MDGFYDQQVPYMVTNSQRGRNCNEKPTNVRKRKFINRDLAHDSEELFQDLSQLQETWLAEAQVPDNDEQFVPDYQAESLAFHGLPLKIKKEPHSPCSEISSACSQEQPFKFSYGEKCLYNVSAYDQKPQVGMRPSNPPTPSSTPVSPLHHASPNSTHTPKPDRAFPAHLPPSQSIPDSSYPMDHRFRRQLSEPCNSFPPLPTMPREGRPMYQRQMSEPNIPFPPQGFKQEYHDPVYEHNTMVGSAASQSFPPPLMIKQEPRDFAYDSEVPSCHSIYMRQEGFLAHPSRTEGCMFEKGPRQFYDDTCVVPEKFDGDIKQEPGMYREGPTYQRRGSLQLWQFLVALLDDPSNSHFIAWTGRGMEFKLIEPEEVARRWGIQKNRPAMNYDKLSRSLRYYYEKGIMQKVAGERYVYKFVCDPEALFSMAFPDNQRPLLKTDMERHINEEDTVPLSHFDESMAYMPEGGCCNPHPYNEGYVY
Method in brief: as §1

ERF = molecular target: T6, ERF (Homo sapiens, UniProt P50548 1-548); details: protein: recombinant; tags: N-terminal GST; dsDNA, one strand shown
T6 sequence: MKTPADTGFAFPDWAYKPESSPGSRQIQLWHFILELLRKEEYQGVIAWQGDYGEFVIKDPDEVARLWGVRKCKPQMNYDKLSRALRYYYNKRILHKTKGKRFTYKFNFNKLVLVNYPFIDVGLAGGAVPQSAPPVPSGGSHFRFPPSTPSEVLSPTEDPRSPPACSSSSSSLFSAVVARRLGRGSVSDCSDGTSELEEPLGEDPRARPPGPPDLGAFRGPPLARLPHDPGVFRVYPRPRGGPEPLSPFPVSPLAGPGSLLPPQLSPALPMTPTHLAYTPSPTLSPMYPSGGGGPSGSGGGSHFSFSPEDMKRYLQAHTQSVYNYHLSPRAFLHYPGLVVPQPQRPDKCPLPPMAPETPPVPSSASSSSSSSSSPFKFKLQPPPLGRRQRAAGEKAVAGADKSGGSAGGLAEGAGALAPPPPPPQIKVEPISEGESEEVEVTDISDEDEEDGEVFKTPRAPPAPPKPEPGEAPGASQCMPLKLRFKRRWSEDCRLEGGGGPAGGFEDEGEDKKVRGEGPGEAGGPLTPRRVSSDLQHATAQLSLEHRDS
Method in brief: as §1

ETV3L = molecular target: T7, ETV3L (Homo sapiens, UniProt Q6ZN32 1-361); details: protein: recombinant; tags: N-terminal GST; dsDNA, one strand shown
T7 sequence: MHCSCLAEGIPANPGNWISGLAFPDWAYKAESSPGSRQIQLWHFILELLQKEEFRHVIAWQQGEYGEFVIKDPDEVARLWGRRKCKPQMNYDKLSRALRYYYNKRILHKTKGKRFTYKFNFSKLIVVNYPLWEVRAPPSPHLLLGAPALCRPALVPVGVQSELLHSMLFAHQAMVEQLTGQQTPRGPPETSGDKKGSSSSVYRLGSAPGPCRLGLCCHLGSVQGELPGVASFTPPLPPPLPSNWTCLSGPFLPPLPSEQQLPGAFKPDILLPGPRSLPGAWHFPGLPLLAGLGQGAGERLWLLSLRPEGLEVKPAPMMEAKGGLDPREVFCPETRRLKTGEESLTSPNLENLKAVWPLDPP
Method in brief: as §1

ETS2 = molecular target: T8, ETS2 (Homo sapiens, UniProt P15036 1-469); details: protein: recombinant; tags: N-terminal GST; dsDNA, one strand shown
T8 sequence: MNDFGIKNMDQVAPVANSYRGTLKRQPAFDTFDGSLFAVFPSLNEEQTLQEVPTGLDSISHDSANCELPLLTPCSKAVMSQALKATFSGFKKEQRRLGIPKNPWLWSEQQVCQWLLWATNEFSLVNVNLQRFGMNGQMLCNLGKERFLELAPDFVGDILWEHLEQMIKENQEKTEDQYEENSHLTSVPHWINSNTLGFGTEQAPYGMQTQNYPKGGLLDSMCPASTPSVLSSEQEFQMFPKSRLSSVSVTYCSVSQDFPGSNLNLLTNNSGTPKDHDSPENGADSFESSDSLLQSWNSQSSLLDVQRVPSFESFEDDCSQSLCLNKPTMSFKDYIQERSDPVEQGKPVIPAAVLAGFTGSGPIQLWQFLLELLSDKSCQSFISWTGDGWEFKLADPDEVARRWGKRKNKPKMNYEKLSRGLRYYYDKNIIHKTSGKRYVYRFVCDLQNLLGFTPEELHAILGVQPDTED
Method in brief: as §1

SPDEF = molecular target: T9, SPDEF (Homo sapiens, UniProt O95238 1-335); details: protein: recombinant; tags: N-terminal GST; dsDNA, one strand shown
T9 sequence: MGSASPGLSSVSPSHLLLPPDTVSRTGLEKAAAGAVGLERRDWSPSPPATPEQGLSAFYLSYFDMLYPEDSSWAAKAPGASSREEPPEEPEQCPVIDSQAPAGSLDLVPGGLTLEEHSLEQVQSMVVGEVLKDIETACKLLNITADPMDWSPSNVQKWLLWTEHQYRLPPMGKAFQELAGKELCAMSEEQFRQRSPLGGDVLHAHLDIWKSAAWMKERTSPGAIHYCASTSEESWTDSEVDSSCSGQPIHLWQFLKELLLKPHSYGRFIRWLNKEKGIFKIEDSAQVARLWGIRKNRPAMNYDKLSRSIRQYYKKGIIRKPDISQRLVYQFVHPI
Method in brief: as §1

ETV7 = molecular target: T10, ETV7 (Homo sapiens, UniProt Q9Y603 1-341); details: protein: recombinant; tags: N-terminal GST; dsDNA, one strand shown
T10 sequence: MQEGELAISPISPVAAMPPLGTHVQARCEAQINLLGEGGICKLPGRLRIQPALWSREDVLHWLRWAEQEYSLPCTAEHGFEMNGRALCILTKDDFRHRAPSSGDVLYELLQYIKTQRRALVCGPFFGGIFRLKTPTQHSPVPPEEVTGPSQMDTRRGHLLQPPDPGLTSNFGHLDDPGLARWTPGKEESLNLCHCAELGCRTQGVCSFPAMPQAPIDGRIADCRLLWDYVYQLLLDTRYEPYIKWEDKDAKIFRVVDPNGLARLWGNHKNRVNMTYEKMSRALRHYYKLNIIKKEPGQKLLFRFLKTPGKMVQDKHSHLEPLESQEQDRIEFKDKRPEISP
Method in brief: as §1

ELF5 = molecular target: T11, ELF5 (Homo sapiens, UniProt Q9UKW6-2 1-255); details: protein: recombinant; tags: N-terminal GST; dsDNA, one strand shown
T11 sequence: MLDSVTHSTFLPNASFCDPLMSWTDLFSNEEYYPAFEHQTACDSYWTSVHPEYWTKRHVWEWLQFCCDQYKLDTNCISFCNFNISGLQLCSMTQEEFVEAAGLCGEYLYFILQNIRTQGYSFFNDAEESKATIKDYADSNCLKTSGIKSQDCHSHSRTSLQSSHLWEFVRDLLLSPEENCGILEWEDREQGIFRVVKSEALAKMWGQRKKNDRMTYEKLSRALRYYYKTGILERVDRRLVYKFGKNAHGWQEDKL
Method in brief: as §1

ETV3 = molecular target: T12, ETV3 (Homo sapiens, UniProt P41162-2 1-143); details: protein: recombinant; tags: N-terminal GST; dsDNA, one strand shown
T12 sequence: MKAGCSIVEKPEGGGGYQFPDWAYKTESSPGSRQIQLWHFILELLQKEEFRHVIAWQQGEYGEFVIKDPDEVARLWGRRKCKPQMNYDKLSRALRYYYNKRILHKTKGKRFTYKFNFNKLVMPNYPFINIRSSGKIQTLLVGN
Method in brief: as §1

ETV6 = ETV6 (Homo sapiens, UniProt P41212 1-452); details: protein: recombinant; tags: N-terminal GST; dsDNA, one strand shown
Sequence of ETV6 (P41212 whole entry): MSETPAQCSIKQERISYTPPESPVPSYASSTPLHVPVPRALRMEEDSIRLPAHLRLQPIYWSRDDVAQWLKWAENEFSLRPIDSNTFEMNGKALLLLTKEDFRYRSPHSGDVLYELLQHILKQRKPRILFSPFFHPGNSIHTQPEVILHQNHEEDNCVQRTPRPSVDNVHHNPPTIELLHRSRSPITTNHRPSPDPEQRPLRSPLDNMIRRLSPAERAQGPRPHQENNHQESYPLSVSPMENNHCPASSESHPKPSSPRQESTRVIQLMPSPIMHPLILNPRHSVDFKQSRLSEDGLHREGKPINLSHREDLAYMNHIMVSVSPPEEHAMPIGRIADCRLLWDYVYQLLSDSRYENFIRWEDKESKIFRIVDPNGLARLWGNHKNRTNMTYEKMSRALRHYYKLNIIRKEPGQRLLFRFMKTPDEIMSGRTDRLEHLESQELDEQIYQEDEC
Method in brief: as §1

CTTTGT
binding signal (FEV): 1.28 fold enrichment (6-mer frequency, TF over GST control)
binding signal (ETV5): 1.3 fold enrichment (6-mer frequency, TF over GST control)
binding signal (HSF1): 1.22 fold enrichment (6-mer frequency, TF over GST control)
binding signal (SPIC): 1.21 fold enrichment (6-mer frequency, TF over GST control)
binding signal (ELF4): 1.29 fold enrichment (6-mer frequency, TF over GST control)
binding signal (ELK4): 1.43 fold enrichment (6-mer frequency, TF over GST control)
binding signal (ETV2): 1.03 fold enrichment (6-mer frequency, TF over GST control)
binding signal (ELF3): 1.23 fold enrichment (6-mer frequency, TF over GST control)
binding signal (CRX): 1.38 fold enrichment (6-mer frequency, TF over GST control)
binding signal (ETV1): 1.25 fold enrichment (6-mer frequency, TF over GST control)
binding signal (ERF): 1.3 fold enrichment (6-mer frequency, TF over GST control)
binding signal (ETV3L): 1.41 fold enrichment (6-mer frequency, TF over GST control)
binding signal (ETS2): 1.24 fold enrichment (6-mer frequency, TF over GST control)
binding signal (SPDEF): 1.21 fold enrichment (6-mer frequency, TF over GST control)
binding signal (ETV7): 1.36 fold enrichment (6-mer frequency, TF over GST control)
binding signal (ELF5): 1.24 fold enrichment (6-mer frequency, TF over GST control)
binding signal (ETV3): 1.32 fold enrichment (6-mer frequency, TF over GST control)
binding signal (ETV6): 1.31 fold enrichment (6-mer frequency, TF over GST control)
